Consider 12 compounds from PubChem BioAssay (Tox21).

Values without a mark were called inactive. Results filed as inconclusive are left out. Activity calls are given as the source filed them. Unless noted, calls come from the whole dose curve; as a rule, active = well fitted curve in the direction sought with a large enough effect in the repeat runs; inconclusive = weak or mixed curves; inactive = no such curve, though single readings can be large; an effect the other way counts as inactive or inconclusive.

A short description of experiment [1]: qHTS assay to identify small molecule antagonists of the androgen receptor (AR) signaling pathway using the MDA cell line in the presence of 0.5 nM R1881 - cell viability counter screen (AID 1259242). Note: % is set by controls: 0 for no effect and ±100 for the full control effect; nearly all actives have a fitted effect of over 45% in size. Summed up:
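MDA-kb2 cells (MMTV-luciferase, AR/GR responsive) were treated with compounds plus 0.5 nM R1881 (final) for 16 hr at 37C, 0% CO2. Viability was then read in the same wells as live-cell protease fluorescence (CellTiter-Fluor, 30 min).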

Experiment [2] can be described thus: qHTS assay to identify small molecule HDAC inhibitors (AID 1259364). Note: top concentration of the series differs between compounds; % is set by controls: 0 for no effect and ±100 for the full control effect; nearly all actives have a fitted effect of over 45% in size. Summed up: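 Wild-type HCT-116 cells, plated overnight at 37 C, exposed to compounds 2 hr at 37 C; luminogenic HDAC-Glo substrate then added 30 min at room temperature. Luminescence reports relative endogenous class I/II HDAC activity.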
A short description of experiment [3]: qHTS assay to identify small molecule HDAC inhibitors - cell viability counter screen (AID 1259365). Note: series mostly up to about 92 µM; % is set by controls: 0 for no effect and ±100 for the full control effect; nearly all actives have a fitted effect of over 50% in size. Summed up: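 Luminescence from CellTiter-Glo, developed 30min at room temperature, reports viability of wild-type HCT-116 cells treated 2hr with compounds at 37 C and 5% CO2 after overnight plating.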
(In general: Quantitative high-throughput screening tests each substance at several concentrations.)

Experiment [4] in a line: qHTS assay to identify small molecule agonists of the sonic hedgehog signaling (Shh) pathway (AID 1259368; calls by dose curve;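 note: NIH/3T3-derived 3T3Gli1-Luc cells carrying a stable Gli1-driven firefly luciferase reporter; series mostly up to about 92 µM; % is set by controls: 0 for no effect and ±100 for the full control effect; nearly all actives have a fitted effect of over 15% in size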). An outline of the steps: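 NIH/3T3-derived 3T3Gli1-Luc cells with stably integrated Gli1-driven firefly luciferase, 2,000 cells/well, compounds added after 4 hr. Incubated 24 hr at 37C, 5% CO2; luminescence read after 30 min with luciferase reagent at room temperature.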

The nature of experiment [5]: qHTS assay to identify small molecule antagonists of the sonic hedgehog signaling (Shh) pathway (AID 1259369; calls by dose curve; note: nearly all actives have a fitted effect of over 45% in size; note: potency is the fitted concentration of half-maximal effect; for activity change, negative = inhibition: % is set by controls: 0 for no effect and ±100 for the full control effect). An outline of the steps: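 NIH/3T3-derived Gli1-Luc reporter cells plated 4 h, dosed with compound, then stimulated with conditioned medium for 24 h at 37 C. Firefly luciferase luminescence read after 30 min with detection reagent at room temperature.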
Experiment [6] addresses Estrogen receptor beta (Homo sapiens) (UniProt Q92731). In words: qHTS assay to identify small molecule agonists of the estrogen receptor beta (ER-beta) signaling pathway (AID 1259377; active = well fitted activation curve with a large enough effect in the signal ratio in the repeat runs, not every such curve was filed as active; the % refers to the signal ratio; note: % is set by controls: 0 for no effect and ±100 for the full control effect). Summed up:
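HEK293T ER-beta-UAS-bla; 2% charcoal-stripped FBS; cells pre-incubated 6 hr, compound 16 hr, 37C/5% CO2; LiveBLAzer B/G FRET substrate 2 h RT; fluorescence intensity read.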

Experiment [7] has the same target. Put plainly: qHTS assay to identify small molecule antagonists of the estrogen receptor beta (ER-beta) signaling pathway (AID 1259378; active = well fitted inhibition curve with a large enough effect in the signal ratio in the repeat runs, not every such curve was filed as active; the % refers to the signal ratio; note: potency is the fitted concentration of half-maximal effect). Summed up: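 Antagonist mode: compounds added to beta-lactamase reporter HEK293T ER-beta-UAS cells stimulated with E2 (1nM final), 16 hr at 37C. LiveBLAzer B/G FRET substrate, 2 hours room temperature, fluorescence read-out.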

Experiment [8] is described as follows: qHTS assay to identify small molecule agonists of the estrogen receptor beta (ER-beta) signaling pathway - cell viability counter screen (AID 1259380). Note: nearly all actives have a fitted effect of over 30% in size. Note: potency is the fitted concentration of half-maximal effect. An outline of the steps:
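ER-beta-UAS-bla HEK293T cells in medium with 2% charcoal-stripped FBS, pre-incubated 6 hr, then treated 16 hr at 37C. Cytotoxicity read in the same wells by CellTiter-Glo luminescence after 30 min at room temperature.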

The target of experiment [9] is Estrogen receptor (Homo sapiens) (UniProt P03372). Put plainly: qHTS assay to identify small molecule agonists of the estrogen receptor alpha (ER-alpha) signaling pathway in the presence of an antagonist (AID 1259383; calls by dose curve; note: top concentration of the series differs between compounds; % is set by controls: 0 for no effect and ±100 for the full control effect; nearly all actives have a fitted effect of over 15% in size). Summed up:
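VM7Luc4E2 cells express endogenous full-length ER-alpha with an ERE-luciferase reporter and were hormone-deprived for 5 days. Compounds at 15 concentrations were added with 10.0nM ICI-182,780 for 22hr at 37C. Luminescence was read with ONE-Glo.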

Experiment [10] can be described thus: qHTS assay to identify small molecule agonists or antagonists of the thyroid stimulating hormone receptor (TSHR) signaling pathway - wild type cell line counter screen (AID 1259384; calls by dose curve; note: % is set by controls: 0 for no effect and ±100 for the full control effect). Summed up:
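Counter screen in untransfected Hek293: compounds (15-point titration, triplicate) plus phosphodiesterase inhibitor Ro20-1724 added after 18 h plating; 30 min RT. Intracellular cAMP via competitive d2/cryptate immunoassay, 1 h incubation.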

The target of experiment [11] is Thyrotropin receptor (Homo sapiens) (UniProt P16473). Put plainly: qHTS assay to identify small molecule antagonists of the thyroid stimulating hormone receptor (TSHR) signaling pathway (AID 1259385; calls by dose curve; note: % is set by controls: 0 for no effect and ±100 for the full control effect; nearly all actives have a fitted effect of over 20% in size). Summed up: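 Antagonist mode: compound-treated TSHR-expressing HEK293 cells were stimulated with 1.5 ng/mL TSH (final) in presence of Ro20-1724 for 30 min at RT. HTRF cAMP detection after 1 h; each compound tested at 15 concentrations, triplicate.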

Experiment [12] is described as follows: qHTS assay to identify small molecule agonists of the sonic hedgehog signaling (Shh) pathway - cell viability counter screen (AID 1259366). Note: nearly all actives have a fitted effect of over 50% in size. Note: potency is the fitted concentration of half-maximal effect. An outline of the steps:
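Cytotoxicity counter screen run in the same wells as the Shh reporter assay. NIH/3T3 cells carrying a Gli1 response element–driven luciferase were treated with DMSO-dissolved compounds for 24hr, and live-cell protease activity was measured with CellTiter-Fluor.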

Experiment [13] can be described thus: qHTS assay to identify small molecule antagonists of the sonic hedgehog signaling (Shh) pathway - cell viability counter screen (AID 1259367). Note: nearly all actives have a fitted effect of over 55% in size. Note: potency is the fitted concentration of half-maximal effect. Summed up:
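Using CellTiter-Fluor, viability of Gli1-Luc reporter 3T3 cells is read by fluorescence in the wells used for the Shh luciferase assay. Treatment lasts 23 hr with conditioned medium, then reagent 1 hr at 37C.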

The nature of experiment [14]: qHTS assay to identify small molecule agonists of the androgen receptor (AR) signaling pathway in the presence of an antagonist - cell viability counter screen (AID 1259379). Note: nearly all actives have a fitted effect of over 25% in size. Note: potency is the fitted concentration of half-maximal effect. An outline of the steps: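 MDA-kb2 cells (MMTV-luciferase, AR/GR), 3,000/well, 5 h attachment, then 3.0 µM nilutamide (final) and compounds at 15 concentrations. Viability by CellTiter-Fluor fluorescence after 16 h at 37 °C, 0% CO2, in the reporter wells.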

Experiment [15] can be described thus: qHTS assay to identify small molecule antagonists of the estrogen receptor beta (ER-beta) signaling pathway - cell viability counter screen (AID 1259382). Note: nearly all actives have a fitted effect of over 55% in size. Note: potency is the fitted concentration of half-maximal effect. An outline of the steps: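 ER-beta-UAS-bla HEK293T cells in 2% charcoal-stripped FBS medium, treated with compound plus 1 nM 17-beta-estradiol for 16 h at 37C. Viability read by CellTiter-Glo luminescence after 30 min at room temperature in the same wells.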

Experiment [16] is described as follows: qHTS assay to identify small molecule phospholipidosis (PLD) inducers (AID 1259344; active = well fitted curve in the direction sought with a large enough effect; an effect the other way counts as inactive or inconclusive; note: % is set by controls: 0 for no effect and ±100 for the full control effect). Summed up: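 Fluorescent phospholipid staining (LipidTOX Red) measured by automated microscopy in fixed HepG2 cells after 24 h treatment; nuclei counterstained with Hoechst 33342; amiodarone as reference inducer.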
The target in experiment [17] is Estrogen receptor (Homo sapiens) (UniProt P03372). Put plainly: qHTS assay to identify small molecule antagonists of the estrogen receptor alpha (ER-alpha) signaling pathway using the BG1 cell line in the presence of 0.1 nM 17-beta-estradiol (AID 1259244). Note: nearly all actives have a fitted effect of over 50% in size. Note: potency is the fitted concentration of half-maximal effect. An outline of the steps:
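VM7Luc4E2 cells (endogenous full-length ER-alpha, 4×ERE-luciferase), kept 5 days in phenol red-free, charcoal-stripped FBS medium; 4,000 cells/well. Compounds added with 0.1 nM (final) 17beta-estradiol, 22 hr at 37C; luminescence read with ONE-Glo after 30 min.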

For experiment [18], the target named is Androgen receptor (Homo sapiens) (UniProt P10275). In words: qHTS assay to identify small molecule agonists of the androgen receptor (AR) signaling pathway in the presence of an antagonist (AID 1259381; calls by dose curve; note: % is set by controls: 0 for no effect and ±100 for the full control effect; nearly all actives have a fitted effect of over 15% in size). Summed up: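 MDA-kb2 cells carrying MMTV-luciferase (AR/GR responsive), 3,000 cells/well, co-treated with 3.0 uM nilutamide final. Compounds at 15 concentrations, 16 hr at 37C without CO2. Luciferase luminescence read after 30 min with ONE-Glo.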

Experiment [19] has the same target. In words: qHTS assay to identify small molecule antagonists of the androgen receptor (AR) signaling pathway using the MDA cell line in the presence of 0.5 nM R1881 (AID 1259243). Note: potency is the fitted concentration of half-maximal effect; nearly all actives have a fitted effect of over 50% in size. An outline of the steps:
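MDA-kb2 cells (MMTV-luciferase, responsive to AR and GR) at 3,000/well, rested 5 h at 37C, 0% CO2, then given compounds plus 0.5 nM R1881 (final) for 16 hr. Luciferase read with ONE-Glo after 30 min at room temperature.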

Chain of Estrogen receptor beta (Homo sapiens) (Q92731 whole entry, looked up): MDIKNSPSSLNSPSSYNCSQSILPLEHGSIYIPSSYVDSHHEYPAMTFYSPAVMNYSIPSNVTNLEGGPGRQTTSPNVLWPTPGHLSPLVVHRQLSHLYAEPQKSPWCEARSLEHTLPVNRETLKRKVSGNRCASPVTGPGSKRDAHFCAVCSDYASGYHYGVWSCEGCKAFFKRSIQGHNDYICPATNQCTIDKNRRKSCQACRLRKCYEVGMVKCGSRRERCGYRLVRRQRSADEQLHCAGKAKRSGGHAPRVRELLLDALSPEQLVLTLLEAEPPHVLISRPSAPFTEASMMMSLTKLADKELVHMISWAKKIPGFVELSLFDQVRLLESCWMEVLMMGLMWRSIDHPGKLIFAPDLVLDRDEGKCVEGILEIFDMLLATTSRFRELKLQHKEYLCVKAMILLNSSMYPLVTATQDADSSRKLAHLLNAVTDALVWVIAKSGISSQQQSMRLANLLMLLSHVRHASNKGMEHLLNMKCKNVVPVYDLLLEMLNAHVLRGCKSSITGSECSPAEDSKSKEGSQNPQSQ
Chain of Estrogen receptor (Homo sapiens) (P03372 whole entry, looked up): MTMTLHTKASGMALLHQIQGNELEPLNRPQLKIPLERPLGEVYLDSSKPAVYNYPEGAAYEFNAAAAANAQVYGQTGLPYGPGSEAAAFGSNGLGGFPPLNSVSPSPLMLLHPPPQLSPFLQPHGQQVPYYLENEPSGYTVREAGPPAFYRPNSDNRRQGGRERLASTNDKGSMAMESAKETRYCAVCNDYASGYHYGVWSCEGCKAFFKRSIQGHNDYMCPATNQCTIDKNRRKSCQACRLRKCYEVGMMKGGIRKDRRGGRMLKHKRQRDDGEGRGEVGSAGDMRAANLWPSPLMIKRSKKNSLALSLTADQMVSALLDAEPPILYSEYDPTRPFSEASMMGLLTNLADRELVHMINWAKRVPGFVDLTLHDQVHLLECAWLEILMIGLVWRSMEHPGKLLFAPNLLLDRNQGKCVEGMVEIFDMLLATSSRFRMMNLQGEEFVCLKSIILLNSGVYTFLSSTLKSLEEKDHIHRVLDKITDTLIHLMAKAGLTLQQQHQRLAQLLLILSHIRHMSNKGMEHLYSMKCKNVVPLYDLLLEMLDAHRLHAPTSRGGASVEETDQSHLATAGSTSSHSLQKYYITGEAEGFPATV
Chain of Thyrotropin receptor (Homo sapiens) (P16473 whole entry, looked up): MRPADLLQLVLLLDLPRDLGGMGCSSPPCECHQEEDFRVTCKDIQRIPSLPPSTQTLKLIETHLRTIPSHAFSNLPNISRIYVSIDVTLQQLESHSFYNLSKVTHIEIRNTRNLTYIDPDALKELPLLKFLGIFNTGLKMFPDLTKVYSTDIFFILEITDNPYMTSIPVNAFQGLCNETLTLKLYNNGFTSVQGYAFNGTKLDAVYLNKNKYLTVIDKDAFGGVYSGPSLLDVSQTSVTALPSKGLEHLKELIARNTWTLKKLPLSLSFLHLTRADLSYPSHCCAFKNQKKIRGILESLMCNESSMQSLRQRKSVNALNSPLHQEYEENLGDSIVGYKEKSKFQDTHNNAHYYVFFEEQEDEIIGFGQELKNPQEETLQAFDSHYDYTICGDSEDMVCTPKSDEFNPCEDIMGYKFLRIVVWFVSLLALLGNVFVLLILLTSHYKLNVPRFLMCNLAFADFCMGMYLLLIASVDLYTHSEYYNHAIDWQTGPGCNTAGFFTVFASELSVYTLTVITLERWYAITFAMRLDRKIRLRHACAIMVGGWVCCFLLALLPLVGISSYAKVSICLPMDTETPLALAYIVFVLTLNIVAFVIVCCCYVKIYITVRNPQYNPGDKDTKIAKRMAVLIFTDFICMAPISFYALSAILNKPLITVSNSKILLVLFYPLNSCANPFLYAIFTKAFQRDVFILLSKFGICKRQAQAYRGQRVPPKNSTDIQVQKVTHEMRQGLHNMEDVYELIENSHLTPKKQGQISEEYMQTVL
Chain of Androgen receptor (Homo sapiens) (P10275 whole entry, looked up): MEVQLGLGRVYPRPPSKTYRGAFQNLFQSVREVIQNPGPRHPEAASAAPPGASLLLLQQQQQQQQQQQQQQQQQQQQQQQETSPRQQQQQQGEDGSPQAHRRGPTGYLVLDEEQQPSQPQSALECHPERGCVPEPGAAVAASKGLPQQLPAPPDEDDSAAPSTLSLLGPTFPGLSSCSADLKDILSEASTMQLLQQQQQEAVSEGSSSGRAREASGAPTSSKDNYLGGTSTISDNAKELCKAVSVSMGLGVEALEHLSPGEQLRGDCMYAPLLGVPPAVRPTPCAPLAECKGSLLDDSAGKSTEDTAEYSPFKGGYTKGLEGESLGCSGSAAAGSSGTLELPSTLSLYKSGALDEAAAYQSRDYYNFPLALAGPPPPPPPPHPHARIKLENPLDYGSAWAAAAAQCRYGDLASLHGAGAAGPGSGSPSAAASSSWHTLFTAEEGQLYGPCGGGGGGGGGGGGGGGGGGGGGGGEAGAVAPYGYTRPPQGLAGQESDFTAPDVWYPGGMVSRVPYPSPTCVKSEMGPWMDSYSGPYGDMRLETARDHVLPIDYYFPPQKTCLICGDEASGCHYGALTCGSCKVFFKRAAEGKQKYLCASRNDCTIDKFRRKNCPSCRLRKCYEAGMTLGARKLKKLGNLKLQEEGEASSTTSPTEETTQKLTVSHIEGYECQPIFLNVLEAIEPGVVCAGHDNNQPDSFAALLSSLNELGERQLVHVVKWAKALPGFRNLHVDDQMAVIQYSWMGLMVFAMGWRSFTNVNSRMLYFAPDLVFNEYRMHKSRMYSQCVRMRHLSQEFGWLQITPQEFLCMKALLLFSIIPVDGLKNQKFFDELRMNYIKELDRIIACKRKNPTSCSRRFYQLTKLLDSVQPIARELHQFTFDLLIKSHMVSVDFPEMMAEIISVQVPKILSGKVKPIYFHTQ

For `O=C1NCN(c2ccccc2)C12CCN(CC1COc3ccccc3O1)CC2` (centres undefined), the Potency result in experiment [1], in experiment [2], in experiment [3], in experiment [4], in [5] and in [6] was “inactive” each time. Moreover, the Potency entry in [7], in experiment [9] and in experiment [11] was “inactive” in each case. Besides, the Potency in experiment [8] is 11.9 µM (active). The compound was called inactive in [10].
Take `CC(=O)[O-].CC(=O)[O-].O.O.[Cd+2]`: the Potency entry in [1], in [2], in [3], in [4] and in experiment [14] was “inactive” in each case. For the same compound, the Potency in experiment [12] was 3.8 µM (active); in [13], 8.51 µM (active); in experiment [5], 1.07 µM (active); in experiment [8] it was 60.3 µM (active); in [15], 53.7 µM (active).
In the case of `CCCOCC(=Nc1ccc(Cl)cc1C(F)(F)F)n1ccnc1`, the Potency entry in experiment [2], in experiment [4], in [6] and in [11] was “inactive” throughout. In addition, the Potency in experiment [13] was 54.4 µM (active); in [5], 9.68 µM (active); in experiment [7], 17.2 µM (active); in [15], 61.1 µM (active). For the same compound, the result in experiment [10] was inactive.
With `CC(C)Oc1cccc(NC(=O)c2ccccc2C(F)(F)F)c1`, the Potency result in experiment [1], in [16], in experiment [2], in experiment [3], in experiment [12] and in [4] was “inactive” each time. For the same compound, the Potency result in experiment [6], in experiment [14] and in experiment [9] was “inactive” throughout. Besides, the values for the Potency in experiment [5] and in [8] were 2.17 µM (active) and 17.2 µM (active), respectively. For the same compound, in experiment [10], the result was inactive.
Turning to `CC(C)(C)c1cc([N+](=O)[O-])cc(C(C)(C)C)c1O`, the Potency was 6.11 µM (active) in experiment [17], 3.06 µM (active) in experiment [5] and 8.63 µM (active) in [14]. Moreover, the Potency result in experiment [2], in experiment [12], in [4], in experiment [6], in [15] and in experiment [9] was “inactive” throughout. In addition, the call in [10] was inactive.
For `C=CCOC(N)=O`, the Potency entry in [1], in experiment [2], in experiment [3], in experiment [12], in experiment [13] and in experiment [4] was “inactive” in each case. For the same compound, the Potency entry in [5], in experiment [14], in experiment [8], in experiment [15] and in experiment [11] was “inactive” each time. In [10], the compound was called inactive.
Regarding `Oc1c(Br)c(Br)c(Br)c(Br)c1Br`, the Potency result in experiment [2], in [3], in experiment [12], in [13], in experiment [4] and in experiment [18] was “inactive” each time. In addition, the Potency result in experiment [15] and in [9] was “inactive” in each case. The Potency in [5] was 19.4 µM (active).
As for `CC[C@H]1C[C@@H]2C[C@H]3c4[nH]c5ccc(OC)cc5c4CCN(C2)[C@@H]13`, the Potency in [19] was 60.1 µM (active); in experiment [12], 53.5 µM (active); in [13], 60.1 µM (active); in [5], 12 µM (active). The Potency result in experiment [16], in experiment [2], in [3], in [4], in [8] and in experiment [18] was “inactive” in each case. In addition, the Potency result in experiment [15] and in [9] was “inactive” throughout.
For `CC(=O)[O-].[Tl+]`, the Potency result in experiment [1], in [2], in experiment [3], in experiment [12], in experiment [13] and in [4] was “inactive” each time. In experiment [14], the Potency result was “inactive”. The figures for the Potency in experiment [8] and in experiment [15] were 2.75 µM (active) and 38.8 µM (active), respectively.
For `Nc1ccc([N+](=O)[O-])cc1Cl`, in experiment [19], the Potency was 24.3 µM (active). Besides, the Potency entry in experiment [17], in [2], in experiment [3], in [12], in [13] and in experiment [4] was “inactive” in each case. Also, the Potency result in experiment [5], in experiment [8], in experiment [18], in [15], in experiment [9] and in experiment [11] was “inactive” in each case. In addition, in experiment [10], the call was inactive.
Turning to `C=CC(=O)OCCCCOC(=O)C=C`, the Potency entry in experiment [17], in experiment [2], in [4], in [8] and in [9] was “inactive” throughout. The figures for the Potency in experiment [12] and in experiment [14] were 61.1 µM (active) and 54.5 µM (active), respectively. In addition, in experiment [10], the result was inactive.
In the case of `Brc1c(Br)c(Br)c(Oc2c(Br)c(Br)c(Br)c(Br)c2Br)c(Br)c1Br`, the values for the viability change, negative = cytotoxic in [1], in experiment [12] and in experiment [13] were -0.43% [at 19 µM], -1.06% [at 19 µM] and 4.4% [at 19 µM], respectively. Besides, the activity change, negative = inhibition in experiment [2] was -0.806% [at 19 µM]; in experiment [5] it was 16.8% [at 19 µM]. Besides, the activity change, negative = cytotoxicity in [3] was 2.12% [at 19 µM]; in [14] it was 4.12% [at 19 µM]; in experiment [8] it was -3.73% [at 19 µM]; in [15], 4.03% [at 19 µM]. Also, the activity change in experiment [4] was 0.699% [at 18.9 µM, stronger effect = higher value]. Also, in experiment [6], the activation is 9.23% [at 19 µM]. Also, the activity, negative = inhibition in experiment [7] is -4.25% [at 19 µM]. Also, the cAMP activity change in [10] was -3.73% [at 18.9 µM].
